DT40 TDP1 CPT = growth inhibition of DT40 Tdp1-/-;hTDP1 cells with camptothecin (screen for TDP1 inhibitors). chicken DT40 Tdp1-/-;hTDP1 cells + 20 nM CPT, ATP luminescence, 48 h. Potency, µM (top dose mostly 46.2 µM), usual class: inhibitors. 12% of 420,000 active; also: nearly all actives have a fitted effect of over 55% in size
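Cell growth measured by CellTiter-Glo luminescence after a minimum 48 h, 37 C compound exposure with 20 nM CPT in Tdp1-knockout DT40 cells stably expressing hTDP1, seeded 400/well; qHTS titration format.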
ATXN2 expr inh = ATXN2 expression inhibition | HEK-293 ATXN2-luciferase reporter, luminescence, 24 h | Potency, µM (titrated, usually from 57 µM), most hits filed as inhibitors | 0.72% of 360,000 active; also: nearly all actives have a fitted effect of over 55% in size
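ATXN2-luciferase reporter cells (luciferase flanked by upstream and downstream ATXN2 gene portions) were treated 24 h at 37 °C with compounds at up to 57 uM. SteadyGlo luminescence gave expression; GF-AFC fluorescence gave viability.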
TDP1 cell noCPT = qHTS for Inhibitors of human tyrosyl-DNA phosphodiesterase 1 (TDP1): qHTS in cells in absence of CPT; Potency, µM (titrated, usually from 46.2 µM), hits mostly inhibitors; AID 686978, 2013; 15% of 420,000 active; DT40 Tdp1-/- hTDP1 cells, no CPT, ATP luminescence, 48 h; also: nearly all actives have a fitted effect of over 55% in size
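Stably hTDP1-transfected Tdp1-null chicken DT40 cells were treated with library compounds minus camptothecin and grown for at least 48 hr at 37 °C, after which cellular ATP was quantified by luminescence.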
TGFb inhibitor = TGF-b pathway inhibition; AID 588855; 1.2% of 410,000 active; Potency, µM (series often up to 46.1 µM), usual class: inhibitors; HepG2 CAGA-GFP TGF-b/SMAD3 reporter, GFP fluorescence, 18 h; TGF-beta stimulated, 500 pg/mL final; also: nearly all actives have a fitted effect of over 65% in size
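TGF-beta reporter screen: HEPG2 CAGA-GFP, 1% FBS, 500 pg/mL TGF-beta final, 18 h; per-cell GFP summed per well; curves fitted and categorized by class.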
ATXN viability = viability counter-screen for ATXN expression inhibitors; Potency, µM (series often up to 56.7 µM), actives largely listed as cytotoxic; S2 cells (HEK-293 line with an ATXN2-luciferase reporter) viability, CellTiter-Fluor protease fluorescence, 24 h; AID 651635; 0.49% of 400,000 active; also: nearly all actives have a fitted effect of over 40% in size
HepG2 tox = counter-screen for TGF-b inhibitors: cytotoxicity in HepG2 cells. Potency, µM (top dose mostly 46.1 µM), hits mostly cytotoxic. 0.76% of 410,000 active. HepG2 CAGA-GFP viability, ATP luminescence, 18 h
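CellTiter-Glo luminescence gave cytotoxicity after 18 hours at 37 degrees C. The cells were HepG2 CAGA-GFP in 1% FBS DMEM, stimulated with 500 pg/mL TGF-beta after compound addition. %Activity was normalised to no-cell wells (complete cell-killing) and DMSO (no toxicity), and curves were fitted and classified.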
A number is an active result; . = inactive; ? = inconclusive; / = no result given. Compounds with a hit are over-represented: about 17% of the library has one in this group of screens. Calls follow the shape of the dose curve; as a rule, active = well fitted curve in the direction sought with a large enough effect; inconclusive = small, poorly fitted or top-dose-only effect, or another doubt; inactive = no such curve, though single readings can be large; an effect the other way counts as inactive or inconclusive.

SMILES | DT40 TDP1 CPT | ATXN2 expr inh | TDP1 cell noCPT | TGFb inhibitor | ATXN viability | HepG2 tox
COc1ccc(N2C(=O)CC(SCC(=O)O)C2=O)cc1 (stereo not given) | . | . | . | . | . | .
CCOC(=O)N1CC=C2C(C#N)=C(N)C(C#N)(C#N)[C@H](c3ccccc3OCC)[C@H]2C1 | ? | . | ? | . | . | .
C/C(=N\NC(=O)c1csc(C)c1C)c1ccco1 | 10µM | . | 21µM | . | . | .
O=[N+]([O-])c1ccccc1-c1ccc(C(=S)N2CCCC2)o1 | 25.9µM | . | ? | ? | . | .
Cc1ccccc1NC(=S)N(Cc1ccccn1)Cc1ccccc1Cl | ? | ? | ? | ? | ? | .
COC(=O)c1ccc(Cl)c(NC(=O)CN(c2ccc(OC)cc2)S(=O)(=O)c2ccccc2)c1 | ? | . | ? | . | ? | .
COc1ccc(OC)c(NC(=O)Cc2csc(NC(=O)Nc3ccccc3OC)n2)c1 | ? | ? | 21µM | . | . | .
Cc1ccc(S(=O)(=O)N2CCCCC2)cc1NC(=O)Cn1ncc(Cl)c(Cl)c1=O | 4.6µM | ? | 2.1µM | ? | ? | .
COc1ccc(/C=C/C(=O)Nc2ccccc2)cc1OC | . | / | . | . | . | .
COc1ccc(C2CC(=O)Oc3c(C(CCN4CCN(c5ccccc5)CC4)c4ccc(N(C)C)cc4)c(OC)cc(OC)c32)cc1 (stereo not given) | . | . | ? | ? | . | .
Cc1oc(-c2cccc3ccccc23)nc1CN1CCN(c2ncnc3ccccc23)CC1 | 16µM | ? | 12µM | . | ? | .
CCOC(=O)N1CCN(Cc2nc3cc([N+](=O)[O-])ccc3n2C(C)C)CC1 | 21µM | . | ? | . | . | .
COc1ccc(Cl)cc1-c1cc(C(=O)NCC2CCCCC2)[nH]n1 | 8.2µM | . | 12µM | ? | ? | .
O=S1OC(c2ccccc2)c2cc(Cl)ccc21 (stereo not given) | . | . | . | ? | . | .
CC(=O)Nc1ccc(-c2csc(NNC(=O)c3ccccc3)n2)cc1 | 11.6µM | / | 1.3µM | . | ? | .
CC(C)c1cc(-c2cc(-c3ccccc3)on2)nc(NC2CCCC2)n1 | ? | . | ? | . | . | .
COc1ccc2cc(CN(Cc3cccs3)Cc3nnnn3Cc3ccccc3)c(=O)[nH]c2c1 | ? | . | ? | . | . | .
C1Cc2[nH]nc(-c3nn[nH]n3)c2C1 | / | . | / | / | / | /
Cc1cc(=O)oc2c1ccc1oc(/C(=N/O)c3ccccc3)c(C)c12 | 21µM | ? | 26µM | ? | . | .
COc1ccccc1NC(=O)CSC1CC(=O)N(c2ccc3c(c2)OCO3)C1=O (stereo not given) | 4.6µM | . | 6.5µM | . | . | .
CSCC[C@H](NC(=O)OC(C)(C)C)C(=O)N/N=C/c1cccc2cccnc12 | 25.9µM | 28.2µM | 20.6µM | . | . | .
Cc1cc(C)n(-c2ccc(C(=O)Nc3cccc(S(=O)(=O)N(C)C)c3)cc2)n1 | 1.84µM | . | 1.64µM | ? | . | .
CCCNC(=O)C1(C)CCCN(Cc2cccs2)C1 (stereo not given) | . | . | . | . | . | .
CN(C)c1ccc(-c2nc3ccccc3n2C)cc1 | 13µM | ? | 13µM | ? | . | 8.91µM
C[C@H](O)[C@@H]1C(=O)N2CCc3c([nH]c4ccccc34)[C@@H]2C[C@@H]1N(C)C(=O)c1cc(Cl)cc(Cl)c1 | 23µM | ? | 18µM | ? | ? | .
SMILES | DT40 TDP1 CPT | ATXN2 expr inh | TDP1 cell noCPT | TGFb inhibitor | ATXN viability | HepG2 tox
CC(C)c1ccc(OCC(=O)NNC(=S)NC(=O)c2cccs2)c(Br)c1 | 18µM | . | 23µM | . | . | .
CCOC(=O)COc1ccc([N+](=O)[O-])cc1-c1ccnc2cc(-c3ccc(C)cc3)nn12 | . | . | . | . | . | .
COc1ccc(C(=O)NCC(=O)N=Nc2c(O)n(C)c3ccccc23)cc1OC | . | . | . | . | . | .
COC(=O)c1ccc(NC(=O)CC2C(=O)N(c3cccc(OC)c3)C(=O)N2Cc2ccco2)cc1 (stereo not given) | 16.4µM | / | ? | . | / | .
CCOc1ccc(-c2n[nH]c(C)c2Oc2ccccc2OC)c(O)c1 | ? | . | ? | ? | . | .
O=c1[nH][nH]c(=O)c2nc(Nc3ccccc3)ncc12 | . | . | . | . | . | .
O=C(NCc1cccc(Cl)c1)C1Cc2c(-c3ccc(Cl)cc3)ccnc2O1 (stereo not given) | ? | . | ? | . | . | .
CCOc1ccc(CCNC(=O)CN2C(=O)NC3(CCCc4ccccc43)C2=O)cc1OCC (stereo not given) | . | . | . | . | ? | .
C[C@]12C(=O)N(c3ccc(C(F)(F)F)cc3)C(=O)N1[C@@H]1c3ccccc3OC[C@@H]1[C@H]2c1ccccc1 | 23.1µM | . | ? | ? | . | .
CCCSc1nc2cc(OC)c(OC)cc2c(=N)n1CCCN1CCOCC1 | 16µM | ? | 23µM | . | . | .
CCOc1ccccc1N1CC(c2nc3ccccc3n2CCOc2ccccc2OC)CC1=O (stereo not given) | ? | . | ? | . | . | .
COc1ccc(CC(N)c2csc(Nc3ccc(C(C)=O)cc3)n2)cc1 (stereo not given) | 25.9µM | . | 20.6µM | . | . | .
CCCN(CCC)C(=O)CSc1nc2n[nH]c(C)c2c(=N)n1-c1ccc(OC)cc1 | 13µM | . | 10.3µM | . | . | .
Cc1cc2cc(CCNS(=O)(=O)c3ccc(Br)cc3)c(=O)[nH]c2cc1C | ? | ? | ? | . | . | .
CCCCN1CC(COCc2ccccc2)Oc2cccc(Oc3ccc(OC)cc3)c2S1(=O)=O (stereo not given) | ? | . | 18µM | . | . | .
Oc1ccc(-c2csc(Nc3ccccn3)n2)c(O)c1 | ? | / | ? | ? | . | .
CCNc1ncc2nc(-c3cn(C)c4ccccc34)c(=O)n(Cc3ccc(F)cc3)c2n1 | . | / | . | / | / | /
O=C1NC[C@H](Cc2ccccc2)N(C[C@@H]2CCCN2C[C@H](Cc2ccccc2)N2C[C@H](Cc3ccc(O)cc3)N(CCc3ccccc3)C(=O)C2=O)C1=O | ? | . | ? | / | . | /
O=C(C1CC(=O)N(C2CCCC2)C1)N1CCN(c2ccccc2)CC1 (stereo not given) | . | . | . | . | . | .
CC1C(c2ccccc2)=NNc2nc3c(c(=O)n(C)c(=O)n3C)n21 (stereo not given) | ? | . | 11.6µM | . | . | .
